Assay outcomes from PubChem.
tim23-1 inh: growth inhibitors of tim23-1 mutant yeast | S. cerevisiae tim23-1 growth, BacTiter-Glo luminescence, 24 h | AID 463212 | 1.3% of 330,000 active | inhibition, % at 20 µM;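 active = growth inhibition of the mutant yeast at or above 50%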;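 note: temperature-sensitive mutant grown at 25 °C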
PfHsp90 set2: growth inhibition of yeast expressing Plasmodium Hsp90; inhibition, % at 9.4 µM; S. cerevisiae expressing PfHsp90, BacTiter-Glo ATP, 48 h; yeast lacking PDR1 and PDR3 efflux regulators; 0.32% of 310,000 active; AID 504621;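 active = every replicate shows inhibition above about 80%, whatever the replicate mean, limit read from the data; inconclusive = mean inhibition reaches the set limit but some replicate falls short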
tim10-1 inh: tim10-1 yeast growth inhibition; inhibition, % at 20 µM; S. cerevisiae tim10-1 ts strain growth, BacTiter-Glo, 24 h; AID 463190; 2.2% of 330,000 active;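 active = inhibition of at least 40%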;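 note: mutant grown at 25 °C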
SKKanGAS inh: SKKanGAS growth inhibition | S. pyogenes SKKanGAS, kanamycin growth, BacTiter-Glo, 6 h | inhibition, % at 7.5 µM | 1.3% of 300,000 active;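 active = mean replicate score, as percent of positive control median, at least 50; inconclusive = mean below 50 but one replicate at or above 50; inactive = mean and every replicate below 50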;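 note: strain carries kanamycin resistance gene driven by streptokinase promoter and grows in 40 µg/ml kanamycin; loss of luminescence reflects streptokinase promoter inhibition or plain growth inhibition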
Calb FLC: affects C. albicans growth with fluconazole | C. albicans CaCi-2 (fluconazole-resistant clinical isolate) + fluconazole, Alamar Blue growth, 48 h | AID 1979 | growth inhibition, % (no concentration beside the values) | 0.57% of 300,000 active;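 active = growth inhibition above about 58% in most replicates, limit read from the data, passing the limit was not always enough; inconclusive = exactly half the replicates above a set limit; inactive = most replicates below a set limit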;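 note: all wells also contain fluconazole at 8 µg/ml as a sub-toxic cotreatment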
TIM10 inh: TIM10 yeast growth inhibition. S. cerevisiae TIM10 strain growth, BacTiter-Glo luminescence, 24 h. inhibition, % at 10 µM. 1.4% of 330,000 active. AID 463195;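 active = inhibition of 40% or more at the single tested concentration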;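 note: wild-type TIM10 isogenic control strain grown at permissive 25 °C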
tim10-1 confirm: confirmation of tim10-1 mutant yeast growth inhibitors; S. cerevisiae tim10-1 ts strain growth, BacTiter-Glo, 24 h; inhibition, % at 20 µM; shares compounds with tim10-1 inh; 56% of 7,400 active;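 active = inhibition of yeast growth at or above a set limit in either of two repeat tests at 20 µM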;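 note: tim10-1 mutant grown at permissive 25 °C to find synthetic lethal compounds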
Of the large screens only hits and unclear results are named; the others gave an inactive call (follow-up assays come after a bar, where shown). Hits are enriched below; roughly 4.7% of the tested compounds scored in any of these assays.

O=c1[nH][nH]c(-c2ccccc2)c1C=Nc1ccc(C(F)(F)F)cc1	none (no result: PfHsp90 set2)
O=C(NC(=S)Nc1cccc(C(F)(F)F)c1)c1csnn1	tim10-1 inh 52 | tim10-1 confirm 36
Cc1cc(C)n(S(=O)(=O)c2ccc(C(C)(C)C)cc2)n1	tim10-1 inh 43 (no result: PfHsp90 set2) | tim10-1 confirm 38
O=C(CCc1ccccc1)C(=O)N1CCCC(C(=O)c2cccc(Cl)c2)C1 (stereo not given)	tim10-1 inh 40.0 | tim10-1 confirm inactive
COc1cccc(CNc2nc3nc(C)c(Cl)c(C)n3n2)c1	tim10-1 inh 48 | tim10-1 confirm 29
N/C(=N\OC(=O)CCCOc1ccccc1)c1ccc([N+](=O)[O-])cc1	tim10-1 inh 55 | tim10-1 confirm 42
Nc1cc(=O)[nH]c(SCC(=O)Nc2cccc(Cl)c2Cl)n1	none
COc1ccc(CCC(=O)NNC(=O)c2ccc(OC)cc2)cc1	none
O=C(c1ccc(Cl)cc1)c1ccc(CN2C(=O)c3ccccc3C2=O)o1	tim10-1 inh 41.2 | tim10-1 confirm inactive
CCCCCCC(=O)c1c(C)[nH]c(C(=O)OCC)c1C	tim10-1 inh 40, Calb FLC inconclusive | tim10-1 confirm inactive
Cn1cccc1C(=O)OCc1cc(-c2ccco2)on1	none (no result: SKKanGAS inh, Calb FLC)
S=c1[nH]nc(-c2cc(-c3ccccc3)n[nH]2)n1/N=C/C(Br)=C/c1ccccc1	tim10-1 inh 47 (no result: PfHsp90 set2) | tim10-1 confirm 43
COc1cc(C2C(C#N)=C(N)Oc3c2ccc2ccccc32)ccc1OCC(=O)Nc1ccc(C)cc1 (stereo not given)	none
CN(C)C(CNC(=O)c1cc(S(=O)(=O)N2CCOCC2)ccc1F)c1cccs1 (stereo not given)	none (no result: SKKanGAS inh, Calb FLC)
Cc1cccc(/C=C2\CS/C(=C\c3cccc(C)c3)C2=O)c1	tim10-1 inh 44.2 | tim10-1 confirm 35.8
O=C(c1ccco1)N1N=C(c2cccs2)CC1c1ccco1 (stereo not given)	tim10-1 inh 41.2 | tim10-1 confirm inactive
Cc1cc(-c2ccc(C)c(S(=O)(=O)NCc3cccc(Br)c3)c2)on1	tim10-1 inh 41 | tim10-1 confirm inactive
Cc1cc(NC(=O)COc2ccc3ccccc3c2)no1	none
O=[N+]([O-])c1cccc(N/N=C/c2cc([N+](=O)[O-])ccc2O)c1	none
O=[N+]([O-])c1c(C(Cl)Cl)nn(-c2ccccc2)c1N1CCOCC1	tim10-1 inh 44 | tim10-1 confirm 35
Cc1ccc(C)c(OCCC(=O)OCC(=O)N2CCN(S(=O)(=O)c3ccc(Cl)cc3)CC2)c1	tim10-1 inh 44.8 | tim10-1 confirm 29.4
O=C(CSc1n[nH]c(-c2ccncc2)n1)Nc1ccc(Cl)c(C(=O)O)c1	none
O=C1CC(c2ccc(Cl)cc2)Oc2ccc(Cl)cc21 (stereo not given)	none (no result: tim23-1 inh, tim10-1 inh, SKKanGAS inh, Calb FLC, TIM10 inh)
Cc1ccc(/C(N)=N/OC(=O)CN(C)S(=O)(=O)c2ccc(C)cc2)cc1	tim10-1 inh 47 | tim10-1 confirm inactive
CCc1nc2ccc(C(=O)N3CCN(c4cccc(OC)c4)CC3)cc2nc1CC	tim10-1 inh 46 | tim10-1 confirm inactive
COc1ccc(-c2nc(-c3cccs3)c(-c3cccs3)[nH]2)cc1OC	tim10-1 inh 49.9, SKKanGAS inh 67.6 | tim10-1 confirm 35.9
CN(CC(=O)O/N=C(\N)c1ccc([N+](=O)[O-])cc1)S(=O)(=O)c1ccc2ccccc2c1	tim10-1 inh 45 (no result: PfHsp90 set2) | tim10-1 confirm 47
COCCNC(=O)NC(=O)CN1C(=O)NC(Cc2c[nH]c3ccccc23)C1=O (stereo not given)	none
Cc1ccccc1C(=O)Nc1ccccc1C(=O)NCc1ccccc1	tim10-1 inh 43 | tim10-1 confirm 36
O=S(=O)(/C=C/c1ccccc1)n1cnc2ccccc21	tim10-1 inh 44 | tim10-1 confirm 32
C=CCNC(=O)c1ccc(NC(=O)CC2SC(N3CCCC3)=NC2=O)cc1 (stereo not given)	none
CC(C)(Oc1ccc(Cl)cc1)C(=O)NCc1ccncc1	none
CCCc1nn(C)c2c1C(c1cccnc1)C(C#N)=C(N)O2 (stereo not given)	tim10-1 inh 41 | tim10-1 confirm inactive
CC(=O)Nc1cccc(NC(=O)c2cc([N+](=O)[O-])ccc2N2CCCCC2)c1	none (no result: SKKanGAS inh, Calb FLC)
Cc1nc2ccccc2c(=O)n1/N=C/c1ccc(O)cc1O	none
O=C(CCN1C(=O)C2C3C=CC(C4CC34)C2C1=O)Oc1ccccc1 (stereo not given)	none (no result: PfHsp90 set2)
COc1cc(C(=O)NCC(=O)NCC(c2ccco2)N2CCCCC2)cc(OC)c1OC (stereo not given)	none (no result: SKKanGAS inh, Calb FLC)
O=C(CC1C(=O)NCCN1C(=O)Nc1ccccc1)Nc1cc(Cl)cc(Cl)c1 (stereo not given)	none
CC(C)/C(=N\NS(=O)(=O)c1ccc(Br)cc1)c1cccs1	tim10-1 inh 41.2 | tim10-1 confirm 33.9
CN(CC(=O)O/N=C(\N)c1ccccn1)S(=O)(=O)c1ccccc1	none
COc1cccc(N2CCN(C(=O)c3cc(-c4ccc(F)cc4)[nH]c3C)CC2)c1	tim10-1 inh 50 | tim10-1 confirm inactive
COc1cc(OC)cc(C(=O)NNS(=O)(=O)c2ccc(F)cc2)c1	none
C/C(=N/NC(=O)c1ccc(Br)o1)c1cccc(NC(=O)c2ccc(C)o2)c1	tim10-1 inh 44.2 | tim10-1 confirm inactive
Cc1ccc(OCC(=O)O/N=C(\N)c2ccncc2)c(C)c1	none
CCc1ccc(/C=N/n2c(C3CCCCC3)n[nH]c2=S)cc1	SKKanGAS inh inconclusive
CN(Cc1cccs1)C(=O)c1ccc(S(=O)(=O)N2CCCCC2)cc1	none
COC(=O)c1ccc(N=Nc2ccccc2)cc1	none (no result: PfHsp90 set2)
COc1cc(/C=N/NC(=S)NCC2CCCO2)cc(OC)c1OC (stereo not given)	none
N#CCCN(C(=O)COC(=O)CNS(=O)(=O)c1ccc2ccccc2c1)c1ccccc1	none (no result: SKKanGAS inh, Calb FLC)
Cc1cc(C)nc(NC(=O)Nc2ccc(F)cc2F)n1	none
COc1ccc(Nc2nc(S(=O)(=O)c3ccc(C)cc3)c(Cl)s2)cc1	tim10-1 inh 42.1 | tim10-1 confirm inactive
Cc1cccc(NC(=O)c2ccc(S(=O)(=O)N3CCCCC3C)cc2)n1 (stereo not given)	tim10-1 inh 41.1 | tim10-1 confirm inactive
CCOC(=O)c1n[nH]n(-c2cc(Cl)cc(Cl)c2)c1=O	none
CC1=NN(c2nc(-c3ccc(Cl)cc3)cs2)C(=O)C1	tim10-1 inh 62.9 | tim10-1 confirm 29.4
Cc1ccc(C)c2sc(NC(=O)C3CC3)nc12	none
O=C(NCCc1csc(-c2ccc(Cl)cc2)n1)c1ccco1	tim10-1 inh 43.2 | tim10-1 confirm inactive
CC(Oc1ccc(Cl)cc1Cl)C(=O)Nc1ccc(S(=O)(=O)Nc2cnc3ccccc3n2)cc1 (stereo not given)	tim10-1 inh 42.5, SKKanGAS inh 80.1 (no result: PfHsp90 set2) | tim10-1 confirm inactive
Cc1cc(NC(=O)C(C)SCC(=O)N(Cc2ccccc2)c2ccccc2)no1 (stereo not given)	none
COc1ccc(C(=O)/C(=C/O)N=Nc2ccc(F)cc2)cc1	tim10-1 inh 45 | tim10-1 confirm inactive
CC1CN(C(=O)Nc2ccc3snnc3c2)c2ccccc21 (stereo not given)	tim10-1 inh 48 | tim10-1 confirm inactive
O=C(N/N=C/c1ccccn1)c1ccc(Br)cc1	none
